In ChEMBL document CHEMBL4513216, “Probing the Open Global Health Chemical Diversity Library for Multistage-Active Starting Points for Next-Generation Antimalarials” (ACS Infect Dis, 2020):
About 8,600 (12%) of roughly 69,000 compounds showed an effect of 50% or more. This is one part of a sample in which strong results are shown more often than they occur.

Tested on: Plasmodium berghei
Assay: Screen against P. berghei liver stage (PbLuc), transformed with Luciferase, at 10uM
Type: functional, HepG2
Conditions: tested at 10 uM

How did the INHIBITION turn out when `CCn1ccnc1CNc1nccc(-c2cn(C)nc2C)n1` was run?
The INHIBITION was -67.9%.

For `O=C(CCS(=O)(=O)c1ccccc1)NC1CCOC2(CCOCC2)C1` (configuration not stated), which INHIBITION is on record?
Its INHIBITION is 12.1%.

Which INHIBITION does the source give for `CN1CCOC(CNC(=O)C2(c3cccc(Cl)c3)CC2)C1` (configuration not stated) here?
Its INHIBITION is 0.348%.

With `CC(=O)NCC(=O)N1Cc2cc(C#N)ccc2C1c1cnco1` (configuration not stated) as the compound, how does the INHIBITION read?
Its INHIBITION is 65.9%.

`Cc1cccc(OCCN2CCCC(c3cc(C(N)=O)[nH]n3)C2)c1` (configuration not stated) was tested. Which INHIBITION did it give?
Its INHIBITION is -46.4%.

How did the INHIBITION turn out when `CC(c1nc(C2CC2)no1)N1CCN(c2ccc(C#N)cn2)CC1` (configuration not stated) was run?
The INHIBITION was 55.3%.

With `Cc1nc(CNCc2ccc(N3CCC(CO)CC3)nc2)cs1` as the compound, how does the INHIBITION read?
The INHIBITION was -11.6%.

With `CN(C)S(=O)(=O)CCNc1ncc2c(n1)CCN2c1ccccc1` as the compound, how does the INHIBITION read?
Its INHIBITION is -26.9%.

How did the INHIBITION turn out when `COCC(=O)N1CCCn2c(CN3CCCC3)nnc2C1` was run?
The INHIBITION was 56.6%.

For `c1cncc(COC[C@H]2CC[C@H]3[C@H](CCN3Cc3nccs3)O2)c1`, which INHIBITION is on record?
Its INHIBITION is 39.2%.

With `COc1ccc(CN2CCN(C(C)c3nc(C4CC4)no3)CC2)cc1` (configuration not stated) as the compound, how does the INHIBITION read?
Its INHIBITION is 40.3%.

How did the INHIBITION turn out when `CN(CCNC(=O)Nc1ccn(C)n1)Cc1ccc(F)cc1` was run?
Its INHIBITION is 52.7%.

Which INHIBITION does the source give for `Cc1cccc(C2(C(=O)NS(=O)(=O)c3cnn(C)c3)CCCC2)c1` here?
The INHIBITION was 53.5%.

With `Cc1cnn(CCNCc2csc(-c3ccco3)n2)c1` as the compound, how does the INHIBITION read?
The INHIBITION was -4.9%.

With `OCCNC1CCc2cc3c(cc21)OCCO3` (configuration not stated) as the compound, how does the INHIBITION read?
The INHIBITION was 55.1%.

With `Cc1ncsc1C(=O)NCCCN1CCCCCC1=O` as the compound, how does the INHIBITION read?
Its INHIBITION is -21.2%.

`Cc1ccc2c(c1)C1(CCNCC1)CC2NC(C)C` (configuration not stated) was tested. Which INHIBITION did it give?
The INHIBITION was -22.7%.

With `Cc1nn(CC(C)C)c(N(C)C)c1CNCc1ccccc1CO` as the compound, how does the INHIBITION read?
Its INHIBITION is -21.8%.

With `Fc1ccc(CN2CCCn3nnc(COCC4CC4)c3C2)cc1` as the compound, how does the INHIBITION read?
The INHIBITION was 46.6%.

Which INHIBITION does the source give for `CSc1ccc(NCc2csc(CS(C)(=O)=O)n2)cc1F` here?
The INHIBITION was 17%.

How did the INHIBITION turn out when `CC(C)c1nc(CN(C)C(=O)c2ccc(CN3CCCCC3)cc2)cs1` was run?
The INHIBITION was 65.3%.

With `Cc1nnc(CN(C)CC(=O)NC(C)(C)c2ccc(F)cc2)n1C` as the compound, how does the INHIBITION read?
Its INHIBITION is 10.1%.

For `COCc1cc(CNc2cnn(CC(F)F)c2)ccc1OC`, which INHIBITION is on record?
The INHIBITION was 38.2%.

For `O=C(NCc1cccc(F)c1)Nc1ccn(CCN2CCOCC2)n1`, which INHIBITION is on record?
Its INHIBITION is 40.5%.

Which INHIBITION does the source give for `CS(=O)(=O)NCCNC(=O)Cc1ccc(Br)s1` here?
The INHIBITION was -62.1%.

How did the INHIBITION turn out when `CN(C)c1ncc(C2Nc3ccccc3C3=NCCCN32)cn1` (configuration not stated) was run?
Its INHIBITION is 9.93%.

With `COCCn1cnnc1CN(C)c1nc(N)ncc1C` as the compound, how does the INHIBITION read?
The INHIBITION was 0.897%.

For `CN1CCC(Cc2cc(Nc3ccccn3)ncn2)CC1`, which INHIBITION is on record?
The INHIBITION was -14.1%.

For `Cc1cn2nc(N3CCN(Cc4nc(C(C)C)no4)CC3)sc2n1`, which INHIBITION is on record?
The INHIBITION was 42%.

`Cc1ccc(N2CC[C@@H]3O[C@@H](COCc4cccnc4)CC[C@@H]32)nn1` was tested. Which INHIBITION did it give?
Its INHIBITION is 4.02%.

For `Cc1cc2c(=O)n3c(nc2s1)CCN(C(=O)c1ccnn1C)CC3`, which INHIBITION is on record?
Its INHIBITION is -16.5%.

Which INHIBITION does the source give for `O=C([C@H]1C[C@H]2OCC[C@H]2N(Cc2ccco2)C1)N1CCCO1` here?
The INHIBITION was 34.6%.

`O=C(NCCN1CCCC1)Nc1cc(C(=O)N2CCOCC2)ccc1Cl` was tested. Which INHIBITION did it give?
The INHIBITION was 67.5%.

How did the INHIBITION turn out when `Cc1cc2nc(C(C)C)cc(N3CCC(N(C)C)C3)n2n1` (configuration not stated) was run?
The INHIBITION was 17.7%.

Which INHIBITION does the source give for `O=C(O)c1ccn(-c2ccc(NC(=O)c3ccccc3Cl)cc2)n1` here?
The INHIBITION was 46.1%.

Which INHIBITION does the source give for `Cn1nc(Cn2ccnc2)c2c1CN(c1nccs1)C2` here?
The INHIBITION was 3.88%.

For `Cc1cn2nc(N3CCN(Cc4cc(C)on4)CC3)sc2n1`, which INHIBITION is on record?
Its INHIBITION is 7.08%.
